In PubChem BioAssay AID1159580 (chemical genetic matrix, 2015):
Out of some 5,500 compounds screened, about 2,000 (36%) were called active. Another 18% or so got no clear call; they are omitted. Cut-off read from the data, not from the text of the source: active = normalized growth mostly below about 0.91 (no sharp cut-off); inconclusive = no clear call, values can overlap the other calls; inactive = mostly above about 0.92. The list shows a part of the results. Where a SMILES comes first, the peptide text is derived from it. Side-chain parts run from the residue outwards. [ ]: non-standard residue; d: D form. The star is where a group is joined. X1 = CCC(C)C(N)C1=NC(C(=O)*)CS1; Orn = NCCC[CH](N)C(=O)O

Assay: chemical genetic growth profiling, strain panel (AID 1159580);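 note: tested at 20 µM; growth read once vehicle control cultures reached saturation at 30 °C; 1 = growth at the plate median or of vehicle wells; lower values mean less growth of the strain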
Conditions: growth OD

Measured: normalized growth

CCC(C)C(N)C1=NC(C(=O)NC(CC(C)C)C(=O)NC(CCC(=O)O)C(=O)NC(C(=O)NCCCCC2NC(=O)C(CC(N)=O)NC(=O)C(CC(=O)O)NC(=O)C(Cc3cnc[nH]3)NC(=O)C(Cc3ccccc3)NC(=O)C(C(C)CC)NC(=O)C(CCCN)NC2=O)C(C)CC)CS1 (stereo not drawn) (cyclo(DNK([Ile-Glu-Leu-X1])[Orn]IFH); configuration not given here)
inactive: S. cerevisiae deletion strains, locus YJR075W, strain HOC1, hits give low values 0.986 | S. cerevisiae deletion strains, locus YKL009W, strain mrt4, hits give low values 0.974 | S. cerevisiae deletion strains, locus YKL068W, hits give low values 0.995 | S. cerevisiae deletion strains, locus YKL085W, strain MDH1 (second series), hits give low values 0.966 | S. cerevisiae deletion strains, locus YKL085W, strain MDH1, hits give low values 0.966 | S. cerevisiae deletion strains, locus YKL160W, strain elf1, hits give low values 1.02 | S. cerevisiae deletion strains, locus YKL190W, strain CNB1, hits give low values 0.996 | S. cerevisiae deletion strains, locus YKR001C, strain vps1, hits give low values 1.01 | S. cerevisiae deletion strains, locus YKR026C, strain gcn3, hits give low values 1.05 | S. cerevisiae deletion strains, locus YKR091W, strain srl3, hits give low values 0.973 | S. cerevisiae deletion strains, locus YLL001W, strain dnm1, hits give low values 1.04 | S. cerevisiae deletion strains, locus YLL026W, hits give low values 1.01 | S. cerevisiae deletion strains, locus YLL041C, strain sdh2, hits give low values 1.01 | S. cerevisiae deletion strains, locus YLR027C, strain aat2, hits give low values 1.01 | S. cerevisiae deletion strains, locus YLR039C, strain RIC1, hits give low values 1.06 | S. cerevisiae deletion strains, locus YLR058C, strain SHM2, hits give low values 0.994 | S. cerevisiae deletion strains, locus YLR102C, strain apc9, hits give low values 1.01 | S. cerevisiae deletion strains, locus YLR113W, strain HOG1, hits give low values 1.05 | S. cerevisiae deletion strains, locus YLR221C, strain rsa3, hits give low values 1.01 | S. cerevisiae deletion strains, locus YLR258W, strain gsy2, hits give low values 0.993 | S. cerevisiae deletion strains, locus YLR262C, strain YPT6 (second series), hits give low values 1.01 | S. cerevisiae deletion strains, locus YLR262C, strain YPT6, hits give low values 1.02 | S. cerevisiae deletion strains, locus YLR268W, strain sec22, hits give low values 1.02 | S. cerevisiae deletion strains, locus YLR320W, strain mms22, hits give low values 0.982 | S. cerevisiae deletion strains, locus YLR330W, strain CHS5, hits give low values 1.01 | S. cerevisiae deletion strains, locus YLR342W, strain FKS1 (second series), hits give low values 1.03 | S. cerevisiae deletion strains, locus YLR342W, strain FKS1, hits give low values 1.02 | S. cerevisiae deletion strains, locus YLR357W, strain rsc2, hits give low values 1.07 | S. cerevisiae deletion strains, locus YLR370C, strain arc18, hits give low values 0.999 | S. cerevisiae deletion strains, locus YLR371W, strain rom2, hits give low values 1.02 | S. cerevisiae deletion strains, locus YLR384C, strain iki3, hits give low values 0.993 | S. cerevisiae deletion strains, locus YLR418C, strain cdc73, hits give low values 0.989 | S. cerevisiae deletion strains, locus YML016C, strain PPZ1, hits give low values 0.992 | S. cerevisiae deletion strains, locus YML032C, strain rad52, hits give low values 0.967 | S. cerevisiae deletion strains, locus YML120C, strain ndi1, hits give low values 0.994 | S. cerevisiae deletion strains, locus YML124C, strain tub3, hits give low values 0.981 | S. cerevisiae deletion strains, locus YMR058W, strain fet3, hits give low values 1.02 | S. cerevisiae deletion strains, locus YMR078C, strain ctf18, hits give low values 0.988 | S. cerevisiae deletion strains, locus YMR125W, strain sto1, hits give low values 1.02 | S. cerevisiae deletion strains, locus YMR129W, hits give low values 0.997 | S. cerevisiae deletion strains, locus YMR205C, strain PFK2, hits give low values 0.998 | S. cerevisiae deletion strains, locus YMR223W, strain ubp8, hits give low values 1 | S. cerevisiae deletion strains, locus YMR231W, strain pep5, hits give low values 0.996 | S. cerevisiae deletion strains, locus YMR263W, strain SAP30, hits give low values 1.01 | S. cerevisiae deletion strains, locus YMR307W, strain GAS1, hits give low values 0.955 | S. cerevisiae deletion strains, locus YNL067W, strain RPL9B, hits give low values 1 | S. cerevisiae deletion strains, locus YNL071W, strain lat1, hits give low values 1 | S. cerevisiae deletion strains, locus YNL128W, strain TEP1, hits give low values 0.999 | S. cerevisiae deletion strains, locus YNL153C, strain GIM3, hits give low values 0.992 | S. cerevisiae deletion strains, locus YNL183C, strain NPR1, hits give low values 0.975 | S. cerevisiae deletion strains, locus YNL209W, strain ssb2, hits give low values 0.991 | S. cerevisiae deletion strains, locus YNL233W, strain BNI4, hits give low values 1.01 | S. cerevisiae deletion strains, locus YNL248C, strain rpa49, hits give low values 0.998 | S. cerevisiae deletion strains, locus YNL250W, strain rad50, hits give low values 1.01 | S. cerevisiae deletion strains, locus YNL271C, strain bni1, hits give low values 1.01 | S. cerevisiae deletion strains, locus YNL298W, strain CLA4, hits give low values 0.966 | S. cerevisiae deletion strains, locus YNL307C, strain MCK1, hits give low values 1 | S. cerevisiae deletion strains, locus YNL322C, strain KRE1 (second series), hits give low values 0.994 | S. cerevisiae deletion strains, locus YNR049C, strain mso1, hits give low values 0.995 | S. cerevisiae deletion strains, locus YNR052C, strain pop2, hits give low values 0.992 | S. cerevisiae deletion strains, locus YOL006C, strain TOP1, hits give low values 0.996 | S. cerevisiae deletion strains, locus YOL012C, strain htz1 1.9 | S. cerevisiae deletion strains, locus YOL147C, strain pex11, hits give low values 0.994 | S. cerevisiae deletion strains, locus YOR001W, strain rrp6, hits give low values 1.01 | S. cerevisiae deletion strains, locus YOR061W, strain CKA2, hits give low values 1.01 | S. cerevisiae deletion strains, locus YOR069W, strain VPS5, hits give low values 1 | S. cerevisiae deletion strains, locus YOR070C, strain gyp1, hits give low values 1.01 | S. cerevisiae deletion strains, locus YOR080W, strain dia2, hits give low values 1 | S. cerevisiae deletion strains, locus YOR083W, strain WHI5, hits give low values 1.04 | S. cerevisiae deletion strains, locus YOR106W, strain vam3, hits give low values 1.02 | S. cerevisiae deletion strains, locus YOR136W, strain idh2, hits give low values 1.01 | S. cerevisiae deletion strains, locus YOR144C, strain elg1, hits give low values 0.999 | S. cerevisiae deletion strains, locus YOR184W, strain ser1, hits give low values 1.01 | S. cerevisiae deletion strains, locus YOR231W, strain MKK1, hits give low values 1.03 | S. cerevisiae deletion strains, locus YOR265W, strain rbl2, hits give low values 1.01 | S. cerevisiae deletion strains, locus YOR270C, strain vph1, hits give low values 1 | S. cerevisiae deletion strains, locus YOR290C, strain snf2, hits give low values 0.963 | S. cerevisiae deletion strains, locus YOR316C, strain cot1, hits give low values 1 | S. cerevisiae deletion strains, locus YPL051W, strain arl3, hits give low values 1.04 | S. cerevisiae deletion strains, locus YPL078C, strain atp4, hits give low values 1.02 | S. cerevisiae deletion strains, locus YPL106C, strain sse1, hits give low values 0.976 | S. cerevisiae deletion strains, locus YPL240C, strain hsp82, hits give low values 1 | S. cerevisiae deletion strains, locus YPL256C, strain CLN2, hits give low values 1.02 | S. cerevisiae deletion strains, locus YPR119W, strain clb2, hits give low values 0.993 | S. cerevisiae deletion strains, locus YPR141C, strain kar3, hits give low values 0.994 | S. cerevisiae deletion strains, locus YPR163C, strain tif3, hits give low values 0.995 | S. cerevisiae deletion strains, locus YPR167C, strain met16, hits give low values 0.993 | S. cerevisiae deletion strains, strain wtn01, hits give low values 1.03 | S. cerevisiae strains, strain wild type, hits give low values 0.992
